# Compound activity (PubChem)
# gsp agonist: gsp mutant agonism | gsp mutant cells, cAMP HTRF, 30 min | Potency, µM (series often up to 76.9 µM), most hits filed as activators | actives 0.13% (n = 340,000); active = well fitted activation curve with a large enough effect; inconclusive = small, poorly fitted or top-dose-only effect, or another doubt; inactive = no such curve, though single readings can be large or run the other way; cell line not stated here;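 also: phosphodiesterase inhibitor Ro 20-1724 added with compounds to block cAMP breakdown; nearly all actives have a fitted effect of over 60% in size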
#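 Cells in DMEM/10% FBS with G418 were pretreated with compounds in DMSO plus […] (300 uM stock) for 30 min at 37C. cAMP was measured by HTRF (cAMP-d2 plus anti-cAMP antibody-K) after 30 min at room temperature.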
# TRPV1 agonist: human TRPV1 agonism; AID 540275; actives 0.19% (n = 320,000); activation, % at 8.33 µM; Q8NER1; TRPV1-expressing cells, Fluo-8 calcium influx, agonist mode; in the data active = activation above about 80%; inconclusive = between about 30% and that limit
#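 Cells expressing TRPV1 were dye-loaded with Fluo-8 and read kinetically: 10 s baseline, 3 min after compound (agonist portion), then 2 min after EC20 capsaicin (allosteric enhancer portion). Calcium-bound dye fluorescence at 480/520 nm.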
# gsp antag: antagonizes gsp, the McCune-Albright syndrome mutation. gsp-mutant cells, cAMP HTRF, 30 min. Potency, µM (top dose mostly 76.9 µM), usual class: inhibitors. actives 0.4% (n = 340,000). AID 624288; calls by dose curve; cell line not stated here;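 also: intracellular cAMP measured with PDE inhibitor Ro 20-1724 present during compound exposure; nearly all actives have a fitted effect of over 65% in size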
#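 HTRF cAMP measurement after 30 min RT detection following 30 min, 37C compound treatment alongside […] (added as 300 uM solution) in G418-selected cells seeded at 2000/well and grown 16–24 h.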
# TRPV1 PAM: potentiators of human vanilloid receptor 1 (TRPV1). Q8NER1. TRPV1-expressing cells, Fluo-8 calcium influx, capsaicin EC20 potentiation. potentiation, % at 8.33 µM. actives 0.02% (n = 320,000); in the data active = potentiation above about 80%; inconclusive = between about 30% and that limit
#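 Fluo-8 calcium influx in TRPV1-expressing cells, kinetic read (ex 480/em 520 nm). Compound added and read 3 min for agonist activity, followed by capsaicin at EC20 final and 2 min further read for enhancement.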
# RXFP1 agonist: agonists of human relaxin receptor RXFP1; actives 0.3% (n = 370,000); HEK293T-RXFP1 cAMP TR-FRET, 30 min; response scale: percent of porcine relaxin response, buffer zero; Potency, µM (titrated, usually from 57.5 µM), actives largely listed as activators; Q9HBX9; AID 2676; active = well fitted activation curve with a large enough effect; inconclusive = small, poorly fitted or top-dose-only effect; also: nearly all actives have a fitted effect of over 60% in size
#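 cAMP rise read by TR-FRET after 30 min, 37C compound exposure (up to 58 uM) in RXFP1-transfected HEK293 cells with Ro 20174 present. EC50 from Hill-equation fits, with 29 nM porcine relaxin as 100% and buffer as basal.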
# RXFP1 antag: blocks the human relaxin receptor RXFP1; HEK293-RXFP1, relaxin-stimulated cAMP HTRF, 30 min; stronger effect = lower value; activity change, negative = inhibition, % at 57.5 µM; actives 0.59% (n = 350,000);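 active = activity change of -60% or lower, but not beyond a set lower limit; inconclusive = change between -60% and -40%, or beyond the set limit; inactive = change above -40%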
# Numbers stand for hits; – = inactive; ? = inconclusive; · = no result shown; [ ] = remark or other dose. This is a sample that favours compounds with a hit; in the whole collection about 1.1% have one here.
SMILES,gsp agonist,TRPV1 agonist,gsp antag,TRPV1 PAM,RXFP1 agonist,RXFP1 antag
Cc1ccc(SCC(=O)N(C)CC(=O)Nc2cccc(F)c2)cc1,–,–,–,–,–,–
COc1cc(C(=O)NCc2ccccc2)ccc1OC(F)F,–,–,–,–,–,–
Cc1ccc(NC(=O)c2oc3ccccc3c2NC(=O)C2CC2)cc1,–,?,–,–,–,–
O=C(COC(=O)CCc1ccccc1)Nc1ccc(F)cc1Cl,–,–,–,–,–,–
CCC[C@@H]1C[C@@H](C(=O)N[C@@H]([C@H]2O[C@H](SC)[C@H](O)[C@@H](O)[C@H]2O)[C@@H](C)O)N(C)C1,·,·,·,·,·,–
CSc1nc(SCC(=O)O)c2sc3nc(-c4ccccc4)c4c(c3c2n1)CCC4,?,–,–,?,28µM,–
O=C(N/N=C/c1cc2c3c(c1O)CCCN3CCC2)c1ccccc1O,–[15.4 µM],–,?,–,–,-76
CN(CC(=O)Nc1cccc(F)c1)C(=O)CSc1ccc(Br)cc1,–[15.4 µM],–,–,–,–,-71.8
Cc1oc2c(c1C(=O)c1ccccc1)C(=O)C(=O)c1ccccc1-2,–,–,?,–,–,-66
OC1(c2ccc(F)cc2)CCN(Cc2cccnc2)CC1,–[15.4 µM],–,–,–,–,–
CC1(C)CC(=O)C2=C(C1)NC1=C(C(=O)c3ccccc31)C2c1ccccc1 (stereo not given),?,–,–,–,–,·
C/C(=N/NC(=O)c1ccc(C)nc1)c1ccc2c(c1)CCCC2,–[15.4 µM],–,–,–,–,-62
O=C(CSc1nc(-c2ccc(Cl)cc2)[nH]c(=O)n1)Nc1cccc(Cl)c1,–[15.4 µM],–,–,?,–,-69.9
CCC(C(=O)NCCc1ccco1)n1nc(C)c2c(C)n(-c3ccccc3)nc2c1=O (stereo not given),–,–,–,–,–,–
CCOC(=O)CNC(=O)CSc1nc2c(C)cccc2cc1CC,?,–,–,–,14µM,–
CCOC(=O)N1CCN(C(=O)c2ccc(-n3c(=S)[nH]c4ccccc4c3=O)cc2)CC1,–,–,?,–,–,-107
CCOc1ccccc1NC(=O)c1cc(S(=O)(=O)NCc2ccco2)ccc1F,–,–,–,–,–,?
O=C(COc1cccnc1[N+](=O)[O-])N1CCN(S(=O)(=O)c2ccccc2)CC1,–,–,50µM,–,–,–
CCc1cccc(NC(=O)Cn2c(=O)n(CCCCCC(=O)NCc3ccc(F)cc3)c(=O)c3sccc32)c1,·,·,·,·,–,–
CCCSc1nc2c(c(=O)[nH]1)C(c1ccc(F)cc1F)CC(=O)N2 (stereo not given),·,·,·,·,–,–
COc1ccc(C(=O)/C=C2\C(=O)Nc3ccc(Br)cc32)cc1,–,·,–,·,·,-75.0
OC1(c2ccccc2)CC(c2ccccc2)c2ccccc2O1 (stereo not given),–,·,?,·,·,-77
Nc1cc(C(=O)O)ccc1N1CCCCCC1,–,–,–,–,–,–
COc1cccc(OC)c1NC(=O)C1CCCN1C(=O)Nc1cccc(Cl)c1 (stereo not given),–,–,–,–,–,-63
Cc1csc(N/N=C/c2ccc(O)c([N+](=O)[O-])c2)n1,–,–,–,–,–,–
SMILES,gsp agonist,TRPV1 agonist,gsp antag,TRPV1 PAM,RXFP1 agonist,RXFP1 antag
O=C(OCc1ccc(O)cc1)c1c(-c2ccsc2)oc2ccc(N3CCOCC3)cc12,?,–,–,–,–,·
COc1ccc(-c2nc(CN3CCN(c4ncnc5ccccc45)CC3)c(C)o2)c(OC)c1,–,–,32µM,–,–,–
Cc1oc(-c2cc(F)ccc2F)nc1CN1CCN(c2ncnc3ccccc23)CC1,–,?,?,–,–,–
COc1cccc(NC(=O)c2ccc(S(=O)(=O)NCc3cccnc3)cc2)c1,–[15.4 µM],–,–,–,–,–
CCC(C)NC(=O)c1cnn(-c2ccc(Cl)cc2)c1C1CCN(C(=O)OC(C)(C)C)CC1 (stereo not given),·,·,·,·,–,–
Clc1ccc(-c2noc(-c3cccnc3NCc3ccco3)n2)cc1,·,·,·,·,–,·
